Where “and” joins values, the source holds several entries; their conditions need not be identical. Equal values may be shown once. The campaign covered roughly 5,500 compounds. About 2,000 (36%) were called active. Another 18% or so got no clear call; they are omitted. Rule as the data show it: active = normalized growth mostly below about 0.91 (no sharp cut-off); inconclusive = no clear call, values can overlap the other calls; inactive = mostly above about 0.92. The list shows a part of the results.
Assay: chemical genetic growth profiling, strain panel (AID 1159580);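 also: tested at 20 µM; growth read once vehicle control cultures reached saturation at 30 °C; 1 = growth at the plate median or of vehicle wells; lower values mean less growth of the strain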
Conditions: S. cerevisiae deletion strains, growth OD

Measured: normalized growth

NC(=O)c1ccccc1O
inactive: locus YAL021C, strain ccr4, stronger effect = lower value 0.988 | locus YAL026C, strain drs2, stronger effect = lower value 0.996 | locus YAL030W, strain snc1, stronger effect = lower value 0.966 | locus YBL061C, strain skt5, stronger effect = lower value 0.97 | locus YBR009C, strain hhf1, stronger effect = lower value 1.04 | locus YBR021W, strain FUR4, stronger effect = lower value 1.04 | locus YBR023C, strain chs3, stronger effect = lower value 0.987 | locus YBR171W, strain sec66, stronger effect = lower value 0.959 | locus YBR229C, strain ROT2, stronger effect = lower value 0.999 | locus YBR231C, strain swc5, stronger effect = lower value 0.988 | locus YBR279W, strain paf1, stronger effect = lower value 0.997 | locus YCL011C, strain gbp2, stronger effect = lower value 0.956 | locus YCL016C, strain dcc1, stronger effect = lower value 1.01 | locus YCL029C, strain bik1, stronger effect = lower value 1.02 | locus YCL061C, strain MRC1, stronger effect = lower value 0.963 | locus YCL069W, strain vba3, stronger effect = lower value 0.974 | locus YCR088W, strain abp1, stronger effect = lower value 0.974 | locus YDL005C, strain med2, stronger effect = lower value 0.972 | locus YDL035C, strain GPR1, stronger effect = lower value 1.01 | locus YDL040C, strain nat1, stronger effect = lower value 0.984 | locus YDL074C, strain BRE1, stronger effect = lower value 0.997 | locus YDL101C, strain DUN1, stronger effect = lower value 1.01 | locus YDL134C, strain PPH21, stronger effect = lower value 1 | locus YDL185W, strain tfp1, stronger effect = lower value 1.01 | locus YDL192W, strain arf1, stronger effect = lower value 1.01 | locus YDR001C, strain nth1, stronger effect = lower value 0.967 | locus YDR069C, strain doa4, stronger effect = lower value 0.952 | locus YDR101C, strain arx1, stronger effect = lower value 1 | locus YDR137W, strain rgp1, stronger effect = lower value 0.964 | locus YDR159W, strain sac3, stronger effect = lower value 0.985 | locus YDR162C, strain NBP2, stronger effect = lower value 1.01 | locus YDR195W, strain ref2 0.927 | locus YDR297W, strain sur2, stronger effect = lower value 0.981 | locus YDR318W, strain mcm21, stronger effect = lower value 1.01 | locus YDR334W, strain swr1, stronger effect = lower value 0.935 | locus YDR335W, strain msn5, stronger effect = lower value 0.947 | locus YDR388W, stronger effect = lower value 1.01 | locus YDR392W, strain spt3, stronger effect = lower value 1.05 | locus YDR502C, strain sam2, stronger effect = lower value 0.997 | locus YEL003W, strain gim4, stronger effect = lower value 0.981 | locus YEL037C, strain rad23, stronger effect = lower value 0.976 | locus YEL061C, strain CIN8 (second series), stronger effect = lower value 0.98 | locus YEL061C, strain CIN8, stronger effect = lower value 1 | locus YER015W, strain faa2, stronger effect = lower value 1.01 | locus YER016W, strain bim1, stronger effect = lower value 1.01 | locus YER110C, stronger effect = lower value 1.01 | locus YER111C, strain swi4, stronger effect = lower value 0.97 | locus YER155C, strain BEM2 (second series), stronger effect = lower value 0.929 | locus YER155C, strain BEM2, stronger effect = lower value 1.01 | locus YER167W, strain BCK2, stronger effect = lower value 1.01 | locus YFR010W, strain ubp6, stronger effect = lower value 0.96 | locus YGL078C, strain dbp3, stronger effect = lower value 1 | locus YGL086W, strain mad1, stronger effect = lower value 0.998 | locus YGL167C, strain pmr1, stronger effect = lower value 0.961 | locus YGL173C, strain kem1, stronger effect = lower value 0.968 | locus YGL227W, strain vid30, stronger effect = lower value 0.975 | locus YGL240W, strain doc1, stronger effect = lower value 0.981 | locus YGL248W, strain PDE1, stronger effect = lower value 1 | locus YGL253W, strain hxk2, stronger effect = lower value 0.997 | locus YGR135W, strain pre9, stronger effect = lower value 1.02 | locus YGR229C, strain SMI1, stronger effect = lower value 1.01 | locus YGR252W, strain gcn5, stronger effect = lower value 1.03 | locus YHR013C, strain ard1, stronger effect = lower value 0.988 | locus YHR027C, strain rpn1, stronger effect = lower value 0.991 | locus YHR030C, strain SLT2, stronger effect = lower value 1 and 1.07 | locus YHR079C, strain IRE1 (second series), stronger effect = lower value 1.02 | locus YHR079C, strain IRE1, stronger effect = lower value 1.06 | locus YHR094C, strain hxt1, stronger effect = lower value 1 | locus YHR129C, strain ARP1, stronger effect = lower value 1.01 | locus YHR142W, strain chs7, stronger effect = lower value 0.946 | locus YHR200W, strain rpn10, stronger effect = lower value 1 | locus YIL066C, strain RNR3, stronger effect = lower value 0.993 | locus YIL073C, strain SPO22, stronger effect = lower value 1.05 | locus YIL125W, strain kgd1, stronger effect = lower value 1 | locus YIR030C, strain dcg1, stronger effect = lower value 1.01 | locus YJL092W, strain hpr5, stronger effect = lower value 0.96 | locus YJL095W, strain BCK1 (second series), stronger effect = lower value 0.973 | locus YJL095W, strain BCK1, stronger effect = lower value 1 and 1.05 | locus YJL115W, strain asf1, stronger effect = lower value 0.985 | locus YJL129C, strain trk1, stronger effect = lower value 0.992 | locus YJL134W, strain LCB3, stronger effect = lower value 1 | locus YJL154C, strain vps35, stronger effect = lower value 0.965 | locus YJL164C, strain tpk1, stronger effect = lower value 1 | locus YJL166W, strain qcr8, stronger effect = lower value 0.924 | locus YJL168C, strain set2, stronger effect = lower value 1.01 | locus YJL187C, strain SWE1 (second series), stronger effect = lower value 1.01 | locus YJL187C, strain SWE1, stronger effect = lower value 0.989 | locus YJR043C, strain POL32, stronger effect = lower value 0.985

Reference: PubChem BioAssay AID1159580 (chemical genetic matrix, 2015)
